Compound activity from PubChem.
The list is not random: actives were taken first. Their share in the collection is about 5.9%.
Gal4-VP16 FLuc: Gal4-VP16 reporter inhibition counter-screen. Drosophila S2 Gal4-VP16 UAS-luciferase, luminescence, 20 h. Potency, µM (highest dose often 53.6 µM), inactives show at the top dose activity, negative = inhibition, usual class: inhibitors. 310,000 compounds, 3.5% hits. AID 2546;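 further: Gal4-VP16 expression switched on by copper sulfate through the metallothionein promoter; on the % scale 0 is the no-effect control and ±100 the full control effect; nearly all actives have a fitted effect of over 50% in size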
HEK293 tox: cytotoxic in the GLP-1 receptor inverse agonist counter-screen. AID 624418. HEK293 cAMP-luciferase reporter cells, luminescence, 24 h. 410,000 compounds, 0.13% hits. Potency, µM (doses to about 38.3 µM), inactives show at the top dose activity change, negative = inhibition, actives largely listed as inhibitors;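 further: loss of luciferase light is scored as toxicity; on the % scale 0 is the no-effect control and ±100 the full control effect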
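A 23 nL compound transfer followed 12 hours of cell culture at 37 deg C; exposure then lasted 24 hr. Luciferase assay detection reagent was dispensed and plates read for luminescence after a 12 min room-temperature wait.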
GLP-1R inv ag: GLP-1 receptor (human) inverse agonism; P43220; HEK293 GLP-1R CRE-luciferase, luminescence, 24 h; GLP-1R form is constitutively active; Potency, µM (titrated, usually from 38.3 µM), without a hit: top-dose activity change, negative = inhibition, hits mostly inhibitors; 410,000 compounds, 1.6% hits; further: on the % scale 0 is the no-effect control and ±100 the full control effect; nearly all actives have a fitted effect of over 55% in size
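Constitutively active GLP-1R drives a cAMP-responsive luciferase in stably transfected HEK293 cells; test compounds are added after overnight (12 h) attachment and left 24 hr, and signal loss in luminescence marks inhibition.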
GLP-1R agonist: activates the human GLP-1 receptor; P43220; HEK293 GLP-1R CRE-luciferase, luminescence, 4-6 h; cells express a hypersensitive GLP-1R form; Potency, µM (top dose mostly 45.6 µM), for inactives: at the top dose activation, hits mostly activators; 380,000 compounds, 0.007% hits; further: % of control where 0% means no effect
RORgamma inh: blocks mouse ROR gamma transcriptional activity; P51450; Drosophila S2 Gal4-RORgamma UAS-luciferase reporter, 20 h; Potency, µM (doses to about 53.6 µM), for inactives: top-dose activity change, negative = inhibition, most hits filed as inhibitors; 310,000 compounds, 5.4% hits; AID 2551; further: on the % scale 0 is the no-effect control and ±100 the full control effect; nearly all actives have a fitted effect of over 60% in size
Target sequence (P51450 whole entry, looked up, the tested form may be a part): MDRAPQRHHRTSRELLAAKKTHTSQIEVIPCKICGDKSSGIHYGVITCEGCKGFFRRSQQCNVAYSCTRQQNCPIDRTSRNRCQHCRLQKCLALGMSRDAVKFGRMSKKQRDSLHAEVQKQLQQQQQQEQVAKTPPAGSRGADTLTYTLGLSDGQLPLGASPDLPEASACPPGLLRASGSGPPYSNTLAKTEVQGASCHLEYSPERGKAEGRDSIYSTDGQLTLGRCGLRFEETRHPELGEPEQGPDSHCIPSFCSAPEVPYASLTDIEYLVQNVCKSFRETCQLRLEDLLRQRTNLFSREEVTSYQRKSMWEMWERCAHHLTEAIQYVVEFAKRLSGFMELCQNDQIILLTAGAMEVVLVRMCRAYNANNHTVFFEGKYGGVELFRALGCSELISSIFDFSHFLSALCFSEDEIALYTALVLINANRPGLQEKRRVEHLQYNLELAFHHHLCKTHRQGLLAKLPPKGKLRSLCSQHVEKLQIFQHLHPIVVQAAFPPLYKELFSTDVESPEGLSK
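A Gal4/UAS one-hybrid system in insect cells: metallothionein-promoter Gal4–ROR gamma fusion plus Photinus luciferase reporter. Copper sulfate 700 uM final, 20 hr ambient incubation, luminescent detection after 10 min with reagent.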
Starred values were filed as active, the others as inactive; ? = inconclusive; . = no result given; ! = not confirmed by another sample; [ ] = dose if it differs, or a comment. The call rests on the fitted dose curve; in most records, active means well fitted curve in the direction sought with a large enough effect; inconclusive means small, poorly fitted or top-dose-only effect, or another doubt; inactive means no such curve, though single readings can be large; an effect the other way counts as inactive or inconclusive. Potency means the concentration at half of the fitted maximal effect.

SMILES	Gal4-VP16 FLuc	HEK293 tox	GLP-1R inv ag	GLP-1R agonist	RORgamma inh
CCNc1ncc2nc(CCc3ccccc3)c(=O)n(C)c2n1	-16%	.	.	.	?
CC(C)(C)OC(=O)NCCCC[C@H](NC(=O)c1nc[nH]c1C(=O)N1CCN(c2ccccc2)CC1)C(=O)OC(C)(C)C	?	-8%	-15%	-4%	13µM*
O=C(N/N=C/c1ccncc1)c1ccccc1	0%	20%	33%	-11%	34%
COc1ccc(CCC(=O)Nc2ccc(Cl)c(S(=O)(=O)N3CCCC3)c2)cc1	?	-4%	10µM*	-4%	20%
CC(C)(C)OC(=O)N[C@@H](Cc1ccccc1)c1nnc(S(=O)(=O)Cc2ccccc2)o1	4.5µM*	.	.	.	4.5µM*
C/C(=N\NC(=S)Nc1ccccc1C)C1Cc2ccccc2C(=O)O1 (stereo unspecified)	?	?	?	31%	2.8µM*
COCCCNc1nc(SCc2ccccc2)nc2sc3c(c12)CCC3	-19%	12%	-18%	21%	11µM*
CCN1C(=O)[C@H]2[C@H]3[C@H](O)[C@H](O)C/C(=N/OC[C@@H](O)COCc4ccco4)[C@H]3CC[C@@H]2C1=O	1%[10 µM]	.	.	.	2%[10 µM]
COCc1nc2ccccc2n1Cc1cccc(C)c1	2%	25%	-20%	9%	13µM*
COCCNC(=S)N=Nc1c(O)[nH]c2c(C)cc(C)cc12	7.9µM*	?	14%	3%	2.2µM*
Cc1ccc(-n2nc3c(=O)n(CC(=O)NCCCc4ccccc4)nc(C)c3c2C)cc1	1%	3%	?	2%	11%
COc1ccc(-c2[nH]c(-c3ccccc3)nc2SCC(=O)NC2CCCC2)cc1	15%	-3%	10µM*!	2%	43%
CC(C)(O)C(=O)NNC(=S)Nc1cccc(C(F)(F)F)c1	1%	-5%	-2%	2%	2%
COCCNc1c2c(nc3c(-c4ccccc4)c(C)nn13)CCCC2	-2%	-16%	0%	-5%	?
O=C(N/N=C/c1ccc[nH]1)c1ccc(Cl)cc1	10µM*	13%	-8%	-2%	3.2µM*
Cc1cccc(CSCCNC(=O)COc2ccc(Cl)cc2)c1	-3%	0%	?	20%	8%
COc1cccc(/C=N/NC(=O)CNC(=O)COc2cccc(C)c2)c1O	2.2µM*	-11%	?	10%	0.28µM*
COc1ccc(NC(=S)Nc2ccccn2)cc1	7.1µM*	?	?	11%	2.8µM*
Cc1cc2c(cc3c(SCC(=O)Nc4cccc(Cl)c4C)nnc(C)n32)o1	.	3%	1%	.	.
CC1=NN(C(=O)COc2ccccc2)C(O)(c2ccccc2)C1 (stereo unspecified)	10µM*	-21%	-13%	-6%	6.3µM*
CCc1ccccc1Nc1nc2cc(Cl)c(Cl)cc2nc1-n1nc(C)cc1C	.	14%	-1%	.	.
CCCCNc1nc(C)nc2c1nc(-c1ccccc1)n2CCN1CCCCC1	-17%	.	.	.	14µM*
Oc1ccc([C@@H]2CNCCc3c2cc(O)c(O)c3Cl)cc1	-9%	.	.	.	-9%
N#Cc1ccccc1-c1cncnc1NCc1cccnc1	6%	.	.	.	-2%
Cc1ccc(NC(=O)/C(C#N)=C/c2cc(C)n(-c3ccc(Br)cc3)c2C)cc1C	.	-16%	?	.	.
SMILES	Gal4-VP16 FLuc	HEK293 tox	GLP-1R inv ag	GLP-1R agonist	RORgamma inh
CN1CC(=O)Nc2cc(C(=O)O)ccc21	.	-5%	6%	.	.
COc1ccc([C@H]2Oc3cc(O)cc(O)c3C(=O)C2[C@@H]2C(=O)c3c(O)cc(O)cc3O[C@@H]2c2ccc(OC)cc2)cc1 (stereo partly specified)	22µM*	4%	?	-1%	-90%
COc1cccc(N2CCN(C(=S)Nc3ccccc3)CC2)c1	?	2%	-29%	-13%	-13%[1.91 µM]
COc1ccc(C(=O)NC(=O)Nc2cc(C)ccn2)cc1	0.18µM*	-15%	-71%	-1%	0.04µM*
CCn1c(C(C)NC(=O)c2ccc(Cl)cc2)n[nH]c1=S (stereo unspecified)	-3%[10 µM]	15%	2%	1%	7.1µM*
O=C(Nc1nnc(-c2cccs2)o1)c1cccc(Oc2ccccc2)c1	0.56µM*	?	?	-2%	0.28µM*
Cc1ccc(-c2nnc(CSc3nnc(COc4ccccc4)n3-c3ccccc3)o2)cc1	-4%	-7%	10µM*	3%	?
Cc1c(NC(=S)NC(=O)c2ccc(Br)o2)c(=O)n(-c2ccccc2)n1C	3%	0%	25%	-3%	2%
O=C(NC(=S)Nc1ccccc1N1CCOCC1)c1cccc([N+](=O)[O-])c1	4µM*	?	3.5µM*	17%	1.6µM*
COC(=O)NC(c1ccccc1)c1c[nH]c2ccccc12 (stereo unspecified)	4%	.	.	.	10%
CC[C@H](C)[C@H](NC(=O)[C@H](CC(C)C)NC(=O)[C@@H](N)CO)C(=O)NCC(=O)N[C@@H](CCCCN)C(=O)N[C@H](C(=O)O)C(C)C	-5%	.	.	.	3%
CCn1cc(C2=NCCO2)c2ccccc21	-17%	0%	?	0%	20µM*
COc1cccc(/C=N/NC(=O)Cn2nc(C)c([N+](=O)[O-])c2C)c1O	0.79µM*	15%[1.53 µM]	-17%	-11%	0.35µM*
CCNC(=S)NNC(=O)c1ccccc1OC(F)F	?	-22%	-22%	-15%	4µM*
CCCOc1ccc(CNC(=S)N/N=C/c2ccc([N+](=O)[O-])cc2)cc1	1.6µM*	?	0%	0%	1.3µM*
Cc1cccn2cc(-c3ccc(NC(=O)Cc4ccccc4)cc3)nc12	?	-3%	0%	11%	5µM*
COc1cc(NC(=O)NC(C)c2c(-n3cccc3)sc3c2CCCC3)cc(OC)c1OC (stereo unspecified)	.	1%	11µM*	.	.
CCOC(=O)c1c(NC(=O)CSc2nncs2)sc(C)c1-c1ccccc1	0.45µM*	3%	?	4%	-25%
Cc1ccc(S(=O)(=O)ON2C(=O)c3ccccc3C2=O)c(C)c1	?	5%	23%	1%	20µM*
CC1=CC(=O)C2=C(C)C[C@H](OC(=O)Cc3ccccc3)C3[C@H](OC(=O)[C@H]3C)C12 (stereo partly specified)	2%	.	.	.	10%
CC[C@H]1C(c2cccc(Cl)c2)=NN(c2ccccc2)[C@@H]1CO	32µM*	.	.	.	?
CC(=O)Nc1c(C)nn(-c2ccccc2)c1N1CCC(C(=O)NCc2cccc(Cl)c2)CC1	.	-3%	9%	.	.
